# Measurements reported in PubChem BioAssay (NCATS).
# Records with an inconclusive call do not appear. Activity calls are given as the source filed them. The call rests on the fitted dose curve; in most records, active means well fitted cell-killing curve with a large enough effect; inconclusive means small, poorly fitted or top-dose-only effect; inactive means no such curve, though single readings can be large or run the other way.
# Assay: qHTS of pediatric cancer cell lines to identify multiple opportunities for drug repurposing: Confirmatory screen for TC32 cells (AID 1347118);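 further: cells exposed to compound for 48 h before the read; nearly all actives have a fitted effect of over 65% in size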
# Settings: TC32 Ewing sarcoma cells viability qHTS; series mostly up to 45.9 µM; activity change, negative = cytotoxicity: at the top concentration
# In short: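 Luminescent CellTiter-Glo read-out of metabolically active TC32 cells after 48 h compound exposure. Primary: MIPE 11-point, 0.78 nM–46 µM; NPC 8-point, 0.59 nM–46 µM. Confirmatory: 11-point dilutions.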
# On the % scale 0 is the no-effect control and ±100 the full control effect; potency means the concentration at half of the fitted maximal effect.
Structure (SMILES),Potency,"activity change, negative = cytotoxicity"
Nc1[nH]nc2nnc(-c3c(-c4ccccc4)nn4ccccc34)cc12,16.5 µM (active),–
CC[C@H](NC(=O)[C@H](C)NC)C(=O)N1C[C@@H](O)C[C@H]1Cc1c(-c2[nH]c3cc(F)ccc3c2C[C@H]2C[C@H](O)CN2C(=O)[C@H](CC)NC(=O)[C@H](C)NC)[nH]c2cc(F)ccc12,2.93 µM (active),–
O=C1NC(=O)C(c2cnc3ccccn23)=C1c1cn2c3c(cccc13)CN(C(=O)N1CCOCC1)CC2,4.65 µM (active),–
COC(=O)Nc1ccc(-c2nc(N3CCOCC3)c3cnn(C4CCN(C(=O)OC)CC4)c3n2)cc1,3.69 µM (active),–
CC(C)CN(C[C@@H](O)[C@H](Cc1ccccc1)NC(=O)O[C@H]1CO[C@H]2OCC[C@H]21)S(=O)(=O)c1ccc(N)cc1,–,-29% (inactive)
CON(C)C(=O)N1N=C(c2cc(F)ccc2F)S[C@]1(CCCN)c1ccccc1,0.0117 µM (active),–
COc1cc2nccc(Oc3ccc(NC(=O)Nc4cc(C)on4)c(Cl)c3)c2cc1OC,18.5 µM (active),–
COc1cc2c(cc1Cc1cccc(Cl)c1F)c(=O)c(C(=O)O)cn2[C@H](CO)C(C)C,13.1 µM (active),–
CN1N=C(N)c2cn([C@@H]3O[C@H](COP(=O)(O)O)[C@@H](O)[C@@H]3O)c3ncnc1c23,0.737 µM (active),–
CC(C)n1c(C=C[C@H](O)C[C@H](O)CC(=O)O)c(-c2ccc(F)cc2)c2ccccc21,16.5 µM (active),–
CN(C(Cc1ccc(OS(=O)(=O)c2cccc3cnccc23)cc1)C(=O)N1CCN(c2ccccc2)CC1)S(=O)(=O)c1cccc2cnccc12 (stereo not drawn),3.69 µM (active),–
CCC(c1ccc(O)cc1)C(CC)c1ccc(O)cc1 (stereo not drawn),3.69 µM (active),–
Nc1ccn([C@@H]2O[C@H](CO)[C@@H](O)[C@H]2O)c(=O)n1,0.329 µM (active),–
